# Reference: ChEMBL document CHEMBL3988442, “University of Dundee, Small-Polar-MMV Screening Library” (2021)
# For part of these data: Results with a measured potency or affinity are listed apart.
# Columns and labels:
# Set-up in all cases: scale not given: direction of the effect not stated beside the values
# [1] = biological target: Protein translocase subunit SecA (Escherichia coli (strain K12)) (UniProt P10408); test: Assay to Identify E. coli SecA ATPase Inhibitors; assay type: functional; conditions: 30 µM
# [2] = biological target: T1, Ubiquitin-activating enzyme e1, putative (Leishmania donovani (strain BPK282A1)) (UniProt E9BSI1); test: Leishmania donovani Ubiquitin Activating Enzyme (LdE1); assay type: functional; conditions: 30 µM
# T1 sequence (whole entry): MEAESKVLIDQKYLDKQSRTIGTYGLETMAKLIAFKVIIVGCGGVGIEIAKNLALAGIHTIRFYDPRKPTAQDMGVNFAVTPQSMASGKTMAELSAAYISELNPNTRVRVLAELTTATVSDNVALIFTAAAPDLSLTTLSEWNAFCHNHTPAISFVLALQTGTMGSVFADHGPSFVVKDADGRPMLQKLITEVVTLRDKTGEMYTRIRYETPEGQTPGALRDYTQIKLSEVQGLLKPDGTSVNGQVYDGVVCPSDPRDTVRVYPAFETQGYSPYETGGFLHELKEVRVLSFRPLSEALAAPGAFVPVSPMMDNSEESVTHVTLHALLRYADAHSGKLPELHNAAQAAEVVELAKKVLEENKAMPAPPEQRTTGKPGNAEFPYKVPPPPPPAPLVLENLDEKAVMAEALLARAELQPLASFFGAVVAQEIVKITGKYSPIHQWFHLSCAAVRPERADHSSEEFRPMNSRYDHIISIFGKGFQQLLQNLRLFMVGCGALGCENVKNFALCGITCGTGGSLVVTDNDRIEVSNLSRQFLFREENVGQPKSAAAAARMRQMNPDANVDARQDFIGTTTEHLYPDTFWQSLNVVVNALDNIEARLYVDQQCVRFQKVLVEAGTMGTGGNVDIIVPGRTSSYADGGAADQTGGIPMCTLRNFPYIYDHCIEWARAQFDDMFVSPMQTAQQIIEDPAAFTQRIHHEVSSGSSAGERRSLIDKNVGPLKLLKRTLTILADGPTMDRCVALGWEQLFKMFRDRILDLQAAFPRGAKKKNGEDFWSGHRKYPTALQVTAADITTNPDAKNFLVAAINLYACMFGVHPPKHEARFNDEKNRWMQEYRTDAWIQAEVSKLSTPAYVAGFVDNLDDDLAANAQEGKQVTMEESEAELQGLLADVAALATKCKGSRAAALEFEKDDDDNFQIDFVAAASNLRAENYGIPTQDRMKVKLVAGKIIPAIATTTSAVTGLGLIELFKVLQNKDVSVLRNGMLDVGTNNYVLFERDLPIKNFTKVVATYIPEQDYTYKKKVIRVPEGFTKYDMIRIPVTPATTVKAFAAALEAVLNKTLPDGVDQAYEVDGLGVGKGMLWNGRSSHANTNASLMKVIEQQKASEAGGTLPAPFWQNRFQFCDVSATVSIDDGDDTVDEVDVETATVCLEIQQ
# [3] = biological target: T2, Aspartate--tRNA(Asp/Asn) ligase (Mycobacterium tuberculosis (strain ATCC 25618 / H37Rv)) (UniProt P9WFW3); test: Assay for Asp RNA synthetase-1 from Mycobacterium tuberculosis; assay type: functional; conditions: 30 µM; also: in the data most compounds retested in dose-response had high values
# T2 sequence (whole entry): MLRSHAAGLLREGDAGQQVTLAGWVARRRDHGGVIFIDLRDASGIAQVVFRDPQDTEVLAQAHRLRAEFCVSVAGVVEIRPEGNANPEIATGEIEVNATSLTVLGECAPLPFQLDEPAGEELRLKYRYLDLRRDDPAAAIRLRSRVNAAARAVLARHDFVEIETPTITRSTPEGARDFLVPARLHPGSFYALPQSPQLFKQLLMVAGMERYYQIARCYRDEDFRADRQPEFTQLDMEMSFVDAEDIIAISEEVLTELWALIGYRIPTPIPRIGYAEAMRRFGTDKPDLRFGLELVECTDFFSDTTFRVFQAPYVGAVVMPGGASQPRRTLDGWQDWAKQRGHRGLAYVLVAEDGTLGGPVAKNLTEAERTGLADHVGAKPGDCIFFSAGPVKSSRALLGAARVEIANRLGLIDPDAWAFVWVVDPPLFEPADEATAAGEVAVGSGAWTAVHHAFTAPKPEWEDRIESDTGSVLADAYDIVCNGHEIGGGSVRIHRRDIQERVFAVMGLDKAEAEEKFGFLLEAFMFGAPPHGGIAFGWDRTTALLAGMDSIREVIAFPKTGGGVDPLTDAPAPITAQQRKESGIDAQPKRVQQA
# [4] = biological target: Sialic acid-binding Ig-like lectin 9 (Homo sapiens) (UniProt Q9Y336); test: Hs-Siglec9 ALPHAscreen SOP 20170721; conditions: 10 µM
# Trypanosoma cruzi = test: Trypanosoma cruzi phosphomannomutase and mannose-1-phosphate guanylyltransferase assay; assay type: functional; conditions: 10 µM
# [5] = biological target: T3, Arginase-2, mitochondrial (Homo sapiens) (UniProt P78540); test: in vitro enzyme assay to detect the production of urea directly proportional to the activity of Arginase II; assay type: functional; conditions: 33.3 µM; also: in the data most compounds retested in dose-response had high values
# T3 sequence (whole entry): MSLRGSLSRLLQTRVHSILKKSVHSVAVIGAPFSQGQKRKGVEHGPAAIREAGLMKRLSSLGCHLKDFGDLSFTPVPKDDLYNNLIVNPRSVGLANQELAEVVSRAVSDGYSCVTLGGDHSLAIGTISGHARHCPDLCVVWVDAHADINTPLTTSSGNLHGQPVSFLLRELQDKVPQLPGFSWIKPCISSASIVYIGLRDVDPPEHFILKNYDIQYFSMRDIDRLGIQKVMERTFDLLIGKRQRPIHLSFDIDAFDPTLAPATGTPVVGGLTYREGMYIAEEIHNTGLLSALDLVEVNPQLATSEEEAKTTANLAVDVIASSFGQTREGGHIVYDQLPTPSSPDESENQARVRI
# [6] = biological target: T4, Proteasome subunit beta (Trypanosoma cruzi) (UniProt O96673); test: Trypanosoma cruzi proteasome chymotrypsin-like activity (TcProtChymo) assay.; also: in the data most compounds retested in dose-response had high values; assay type: functional; conditions: 9.37 µM
# T4 sequence (whole entry): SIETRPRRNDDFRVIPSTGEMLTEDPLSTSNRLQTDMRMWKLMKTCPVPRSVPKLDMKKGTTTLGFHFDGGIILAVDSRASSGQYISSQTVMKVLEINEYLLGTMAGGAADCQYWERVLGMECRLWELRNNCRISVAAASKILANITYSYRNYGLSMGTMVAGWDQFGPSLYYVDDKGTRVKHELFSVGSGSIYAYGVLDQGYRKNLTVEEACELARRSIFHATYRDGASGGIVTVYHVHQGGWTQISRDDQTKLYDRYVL
# Homo sapiens = species: Homo sapiens; test: To identify inhibition of the IFN signalling (Jak-Stat) pathway via expression of an eGFP reporter gene under the control of an IFN-stimulated response element (ISRE) containing MxA promoter.; assay type: functional; conditions: 30 µM
# [7] = biological target: Shiga toxin 2 (Escherichia coli O157:H7) (UniProt P09385+P09386); test: E. coli 0.157:H7 Shiga Toxin SOP - stx2 screening assay; assay type: functional; conditions: 30 µM
# [8] = biological target: T5, Tyrosyl-tRNA synthetase, putative (Trypanosoma cruzi (strain CL Brener)) (UniProt Q4DSP6); test: Trypanosoma cruzi tyrosyl tRNA synthetase (TcYRS) _High Tyrosine SOP; assay type: functional; conditions: 30 µM; also: in the data most compounds retested in dose-response had high values
# T5 sequence (whole entry): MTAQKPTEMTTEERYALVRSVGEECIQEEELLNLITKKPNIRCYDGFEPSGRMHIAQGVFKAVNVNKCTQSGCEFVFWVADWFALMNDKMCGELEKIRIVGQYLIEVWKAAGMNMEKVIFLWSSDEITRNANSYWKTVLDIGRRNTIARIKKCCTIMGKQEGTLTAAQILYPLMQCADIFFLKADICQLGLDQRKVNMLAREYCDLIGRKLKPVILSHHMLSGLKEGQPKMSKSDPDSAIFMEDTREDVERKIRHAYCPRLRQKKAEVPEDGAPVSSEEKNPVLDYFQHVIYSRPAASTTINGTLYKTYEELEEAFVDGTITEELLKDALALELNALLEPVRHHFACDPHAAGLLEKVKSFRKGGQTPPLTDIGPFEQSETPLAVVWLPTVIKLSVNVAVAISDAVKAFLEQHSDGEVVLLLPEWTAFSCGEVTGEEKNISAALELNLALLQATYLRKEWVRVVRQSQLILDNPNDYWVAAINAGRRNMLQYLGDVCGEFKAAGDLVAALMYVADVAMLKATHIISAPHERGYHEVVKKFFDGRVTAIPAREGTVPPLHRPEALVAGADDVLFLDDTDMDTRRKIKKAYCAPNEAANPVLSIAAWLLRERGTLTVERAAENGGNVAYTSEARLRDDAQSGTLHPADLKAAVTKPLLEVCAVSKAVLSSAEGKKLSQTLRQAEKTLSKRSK
# [9] = biological target: T5, Tyrosyl-tRNA synthetase, putative (Trypanosoma cruzi (strain CL Brener)); test: Trypanosoma cruzi tyrosyl tRNA synthetase (TcYRS) SOP; assay type: functional; conditions: 30 µM
# [10] = biological target: Chromo domain-containing protein 1 (Saccharomyces cerevisiae (strain ATCC 204508 / S288c) (Baker's yeast)) (UniProt P32657); test: ScCHD-1 Enzyme Inhibition Assay; assay type: functional; conditions: 30 µM; also: in the data most compounds retested in dose-response had high values
# [11] = biological target: AMP-activated protein kinase, AMPK (Homo sapiens) (UniProt P54646+O43741+P54619+Q9UGJ0+Q9Y478+Q13131+Q9UGI9); test: AMP-dependent Kinase enzyme assay. An in vitro enzyme assay that detects ADP turnover that is directly proportional to AMPK activity. This uses naive AMPK that is activated during the assay with MK-8722; assay type: functional; conditions: 30 µM
# Chain of Protein translocase subunit SecA (Escherichia coli (strain K12)) (P10408 whole entry): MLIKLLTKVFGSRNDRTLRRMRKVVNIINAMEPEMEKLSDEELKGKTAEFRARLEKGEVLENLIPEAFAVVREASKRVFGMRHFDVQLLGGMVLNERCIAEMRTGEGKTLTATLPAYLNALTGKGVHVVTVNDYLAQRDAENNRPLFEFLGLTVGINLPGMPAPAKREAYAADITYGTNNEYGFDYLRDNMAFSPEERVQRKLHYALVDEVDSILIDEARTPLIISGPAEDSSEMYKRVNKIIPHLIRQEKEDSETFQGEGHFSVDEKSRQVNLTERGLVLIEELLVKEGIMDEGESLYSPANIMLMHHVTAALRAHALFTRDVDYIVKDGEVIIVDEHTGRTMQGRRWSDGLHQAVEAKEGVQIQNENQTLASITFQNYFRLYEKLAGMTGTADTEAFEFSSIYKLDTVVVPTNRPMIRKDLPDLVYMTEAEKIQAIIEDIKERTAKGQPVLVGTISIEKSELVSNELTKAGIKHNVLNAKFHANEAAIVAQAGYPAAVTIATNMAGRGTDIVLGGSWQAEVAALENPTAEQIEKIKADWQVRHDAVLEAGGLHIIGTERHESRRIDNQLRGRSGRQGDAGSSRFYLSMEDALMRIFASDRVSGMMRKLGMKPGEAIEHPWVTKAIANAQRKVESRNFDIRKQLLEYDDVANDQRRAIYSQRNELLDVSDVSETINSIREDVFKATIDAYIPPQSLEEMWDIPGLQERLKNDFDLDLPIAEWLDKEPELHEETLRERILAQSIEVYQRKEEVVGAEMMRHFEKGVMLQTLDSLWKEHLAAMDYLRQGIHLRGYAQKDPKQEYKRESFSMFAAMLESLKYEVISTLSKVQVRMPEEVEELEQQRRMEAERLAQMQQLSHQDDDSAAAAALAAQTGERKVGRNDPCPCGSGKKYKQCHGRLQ
# Chain of Chromo domain-containing protein 1 (Saccharomyces cerevisiae (strain ATCC 204508 / S288c) (Baker's yeast)) (P32657 whole entry, the tested form may be a part): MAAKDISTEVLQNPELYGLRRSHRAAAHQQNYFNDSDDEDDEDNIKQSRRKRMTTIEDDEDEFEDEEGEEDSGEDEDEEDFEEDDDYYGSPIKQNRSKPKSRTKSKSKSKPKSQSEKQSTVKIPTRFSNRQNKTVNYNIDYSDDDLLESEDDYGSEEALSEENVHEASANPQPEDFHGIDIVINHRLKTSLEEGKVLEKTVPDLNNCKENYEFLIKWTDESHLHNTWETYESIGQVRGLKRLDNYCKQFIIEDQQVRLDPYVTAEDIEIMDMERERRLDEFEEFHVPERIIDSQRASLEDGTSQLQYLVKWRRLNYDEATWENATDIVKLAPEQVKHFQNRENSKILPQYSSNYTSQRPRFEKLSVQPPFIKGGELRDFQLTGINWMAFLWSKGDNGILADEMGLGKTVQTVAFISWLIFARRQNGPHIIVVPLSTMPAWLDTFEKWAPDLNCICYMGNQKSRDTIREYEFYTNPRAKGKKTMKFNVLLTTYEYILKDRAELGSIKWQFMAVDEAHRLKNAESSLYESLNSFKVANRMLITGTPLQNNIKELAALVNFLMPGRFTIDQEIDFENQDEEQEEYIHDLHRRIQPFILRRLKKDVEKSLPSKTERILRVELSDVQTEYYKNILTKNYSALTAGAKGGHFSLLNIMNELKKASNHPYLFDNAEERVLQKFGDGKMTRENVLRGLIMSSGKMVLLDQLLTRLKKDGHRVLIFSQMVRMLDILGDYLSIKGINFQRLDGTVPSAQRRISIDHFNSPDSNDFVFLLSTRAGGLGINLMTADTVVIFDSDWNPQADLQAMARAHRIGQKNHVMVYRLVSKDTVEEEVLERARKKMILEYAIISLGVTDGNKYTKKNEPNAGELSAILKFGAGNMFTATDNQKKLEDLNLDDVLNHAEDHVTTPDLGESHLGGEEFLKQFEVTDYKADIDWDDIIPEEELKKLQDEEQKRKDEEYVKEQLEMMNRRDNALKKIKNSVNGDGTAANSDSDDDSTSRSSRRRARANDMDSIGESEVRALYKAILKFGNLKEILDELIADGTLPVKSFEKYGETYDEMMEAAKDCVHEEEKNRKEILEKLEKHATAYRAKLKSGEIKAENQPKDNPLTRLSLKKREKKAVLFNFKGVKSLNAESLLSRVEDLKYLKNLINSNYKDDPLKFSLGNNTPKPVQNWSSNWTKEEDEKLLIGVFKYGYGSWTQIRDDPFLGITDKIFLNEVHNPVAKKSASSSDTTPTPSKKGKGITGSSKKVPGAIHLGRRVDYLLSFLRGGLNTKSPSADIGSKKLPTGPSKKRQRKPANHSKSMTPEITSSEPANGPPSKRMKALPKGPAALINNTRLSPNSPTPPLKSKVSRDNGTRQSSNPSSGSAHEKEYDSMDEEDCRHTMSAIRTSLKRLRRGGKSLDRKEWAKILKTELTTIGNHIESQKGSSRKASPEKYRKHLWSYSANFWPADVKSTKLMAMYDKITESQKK
# Chain of Sialic acid-binding Ig-like lectin 9 (Homo sapiens) (Q9Y336 whole entry): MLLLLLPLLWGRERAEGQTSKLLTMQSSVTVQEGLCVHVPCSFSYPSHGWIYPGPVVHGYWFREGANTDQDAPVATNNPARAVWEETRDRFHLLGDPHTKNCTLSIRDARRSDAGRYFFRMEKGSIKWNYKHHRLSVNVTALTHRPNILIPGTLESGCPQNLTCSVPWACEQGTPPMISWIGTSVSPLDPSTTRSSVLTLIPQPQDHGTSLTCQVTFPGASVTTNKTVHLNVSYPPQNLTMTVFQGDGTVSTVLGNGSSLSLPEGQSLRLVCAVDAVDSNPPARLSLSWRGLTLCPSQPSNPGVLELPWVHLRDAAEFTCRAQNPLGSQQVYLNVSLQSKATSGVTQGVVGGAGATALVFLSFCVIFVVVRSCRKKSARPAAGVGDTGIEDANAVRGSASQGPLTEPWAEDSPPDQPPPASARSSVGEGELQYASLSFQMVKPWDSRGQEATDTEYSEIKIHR
SMILES,Percent Effect [1] [%],Percent Effect [2] [%],Percent Effect [3] [%],Percent Effect [4] [%],Percent Effect (Trypanosoma cruzi) [%],Percent Effect [5] [%],Percent Effect [6] [%],Percent Effect (Homo sapiens) [%],Percent Effect [7] [%],Percent Effect [8] [%],Percent Effect [9] [%],Percent Effect [10] [%],Percent Effect [11] [%]
c1ccc(N2CCCC3(CCN(Cc4cccs4)C3)C2)nc1 (stereo not given),-7.4,16.9,-1.46,-2.35,-2.81,-0.913,10.4,17.3,5.58,1.93,-2.5,-9.64,–
O=C1CC[C@H]2[C@H](CCN2Cc2ccccn2)N1CC1CCOCC1,-3.55,9.09,-4.23,-1.65,-5.63,2.74,3.35,8.69,-14,-0.966,2.5,-0.494,–
COCCN1CCN(Cc2ccncc2)[C@H]2CS(=O)(=O)C[C@H]21,-10.2,10.8,-1.29,17.6,6.3,16.4,5.99,6.91,11.1,4.79,14.6,-4.57,–
O=C(Cc1c(F)cccc1F)N1CCN(CC(=O)N2CCCC2)CC1,-1.5,-1.3,-5.83,-2.19,-0.938,4.57,22.1,12.9,16.1,4.83,10,-6.7,–
CCN1CCC2(CCC1=O)CN(c1ccnc(SC)n1)CCN2C (stereo not given),-7.58,5.33,-3.27,13,-0.682,6.25,11.2,7.14,–,3.83,8.64,-7.61,2.15
CC(C)c1nccc([C@H]2C[C@@H]3CCN(Cc4ccco4)C[C@H]3O2)n1,-6.35,-3.9,9.38,3.38,4.58,-7.69,14.4,3.14,5.36,6.84,15.4,1.21,–
O=C1CO[C@@H]2CN(Cc3cccs3)C[C@H]2N1Cc1ccncc1,-2.47,14.3,9.56,-8.26,-2.63,10.9,21.8,-2.63,-17.5,12.1,10.3,3.61,–
COc1ccc(Cl)cc1CC(=O)N1CCN(CCO)CC1,-6.68,10.4,1.78,0.349,-4.1,4.71,0.877,12.1,-8.21,-1.96,-2.35,2.44,–
CCCN1C(=O)CC2(CCCNC2)C1=O (stereo not given),-4.19,11.7,3.28,-2.44,-1.13,-0.913,3.86,-15.1,2.28,1.93,7.5,-2.73,–
c1ccc(N2CCCC3(CCN(Cc4nccs4)C3)C2)nc1 (stereo not given),-1.98,14.3,-1.46,3.73,0.75,-5.94,18.4,4.2,7.26,10.6,20,-11.5,–
